About 83,000 compounds went through this panel and 20% of them were active in at least one assay; those are over-represented in the sample as a whole.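 Method: cells in 96-well plates; compound added at one concentration; 48 h incubation; percent growth measured; values under 10 scored active.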 Unmarked numbers belong to inactive results. Active and inactive are the calls of the source.

Among the test systems are T-47D breast; BT-549 breast; MDA-MB-435 melanoma; SW-620 colon; MCF7 breast; HCT-116 colon; HCC-2998 colon.
What all share (assay): NCI-60 one-dose screen, 48 h (100 = growth as untreated, 0 = no growth, -100 = all killed)
Common to all, as to settings: 10 µM

Regarding `c1ccc(/C(=N\Nc2ccc3ccccc3n2)c2ccccn2)cc1`, the growth was 16.5% in the test with T-47D breast; 12.3% with BT-549 breast; 23.4% in the test on MDA-MB-435 melanoma; 22.6% in the test with SW-620 colon; 12.2% in the test with MCF7 breast; 9.03% (active) in the test on HCT-116 colon. Besides, in the test with HCC-2998 colon, the growth is 45.5%.

For the compound `Nc1ccc(CC[C@H]2CCC/C=C/[C@@H]3C[C@H](O)C[C@H]3[C@H](O)/C=C/C(=O)O2)cc1`, the growth with T-47D breast is 10.2%; in the test on BT-549 breast it was 11.6%; with MDA-MB-435 melanoma it was 11.4%; with SW-620 colon, -27.4% (active); in the test on MCF7 breast, -44.7% (active); in the test on HCT-116 colon it was -73.7% (active). For the same compound, the growth in the test on HCC-2998 colon is -15.3% (active).

For `N#Cc1c(-c2ccc(Cl)cc2)n(O)c2ccccc12`, the growth with T-47D breast is 13.2%; in the test on BT-549 breast it was 0.694% (active); in the test on MDA-MB-435 melanoma, 2.57% (active); with SW-620 colon it was 15.3%; with MCF7 breast, 17.5%; with HCT-116 colon, 12.9%. For the same compound, in the test with HCC-2998 colon, the growth is 47.2%.

For `Cc1nc2n(c(=O)c1CCN1CCC(c3noc4cc(F)ccc34)CC1)CCC[C@@H]2O`, the growth with T-47D breast was 84.1%; in the test with BT-549 breast, 99.4%; in the test with MDA-MB-435 melanoma, 98.8%; in the test with SW-620 colon, 101%; in the test on MCF7 breast, 84.7%; in the test on HCT-116 colon it was 99.5%. The growth in the test on HCC-2998 colon was 109%.

Consider `CC[C@@H](C(=O)[C@@H](C)[C@@H](O)[C@H](C)[C@@H]1O[C@@H]([C@@H](CC)C(=O)O)CC[C@@H]1C)C1O[C@]2(C=CC(=O)[C@]3(CC[C@@](C)([C@H]4CC[C@](O)(CC)[C@H](C)O4)O3)O2)[C@H](C)C[C@@H]1C` (some centres not stated), for which the growth in the test with T-47D breast is 26.1%; in the test on BT-549 breast, 34.2%; with MDA-MB-435 melanoma, 21%; in the test on SW-620 colon, 35.2%; in the test with MCF7 breast, 11.2%; in the test with HCT-116 colon, 32.6%. The growth with HCC-2998 colon is 36.1%.

Regarding `COc1cc2nc(SCC(=O)Nc3cc(OC)c(OC)c(OC)c3)n(Cc3ccccc3)c(=O)c2cc1OC`, the growth in the test on T-47D breast was 73.5%; in the test on BT-549 breast, 14%; with MDA-MB-435 melanoma it was 76.2%; with SW-620 colon, 91%; in the test with MCF7 breast it was 82.6%; with HCT-116 colon, 52.1%. The growth with HCC-2998 colon was 77.2%.

On to `COc1cc2c(cc1NC(=O)C(Cl)Cl)-c1ccc(NC(=O)C(Cl)Cl)cc1C2`, for which the growth with T-47D breast was 3.05% (active); with BT-549 breast, 69.3%; in the test on MDA-MB-435 melanoma, -57.7% (active); in the test with SW-620 colon, -11.6% (active); in the test on MCF7 breast it was -3.08% (active); in the test on HCT-116 colon, -61% (active). In addition, in the test on HCC-2998 colon, the growth was -98.5% (active).

`CN(C)c1nc(N)c2nccnc2n1`: the growth in the test on T-47D breast was 104%; in the test on BT-549 breast, 104%; in the test with MDA-MB-435 melanoma it was 106%; in the test with SW-620 colon it was 99.2%; with MCF7 breast, 96%; in the test with HCT-116 colon, 104%.

On to `CC[C@@H](C(=O)[C@H](C)[C@H](O)[C@@H](C)[C@H]1O[C@H]([C@@H](CC)C(=O)N(CC)CC)CC[C@H]1C)C1O[C@]2(C=C[C@@H](O)[C@]3(CC[C@@](C)([C@H]4CC[C@](O)(CC)[C@H](C)O4)O3)O2)[C@H](C)C[C@@H]1C` (some centres not stated), for which the growth is 17% in the test on T-47D breast; 37.1% in the test on BT-549 breast; 26.3% in the test with MDA-MB-435 melanoma; 18.5% in the test on SW-620 colon; 10.4% with MCF7 breast; 10.8% in the test on HCT-116 colon. For the same compound, the growth in the test with HCC-2998 colon is 22.1%.

Consider `CCOC(=O)c1sc2ncnc(Nc3ccc(NC(=O)Nc4ccc(Cl)cc4)cc3)c2c1C`, for which the growth in the test with T-47D breast was 45.4%; in the test with BT-549 breast, 61.8%; in the test with MDA-MB-435 melanoma, 59.4%; in the test on SW-620 colon, 63.7%; in the test with MCF7 breast it was 52.1%; with HCT-116 colon, 17%. In addition, the growth in the test with HCC-2998 colon was 90.3%.

As for `COc1ccc(C(=O)COc2cccc(/C=C3\Cc4ccccc4C3=O)c2)cc1`, the growth with T-47D breast was 73.8%; with BT-549 breast, 74.5%; with MDA-MB-435 melanoma, 58.8%; in the test on SW-620 colon, 89.5%; in the test on MCF7 breast, 65.9%; in the test on HCT-116 colon it was 84.4%. The growth in the test on HCC-2998 colon was 92.9%.

`O=C(COc1cccc(/C=C2\CSc3ccc(Cl)cc3C2=O)c1)c1ccc(Cl)cc1`: the growth was 45.2% in the test with T-47D breast; 20.2% with BT-549 breast; 87.7% in the test on MDA-MB-435 melanoma; -71.6% (active) in the test with SW-620 colon; -35.1% (active) in the test on MCF7 breast; 42% with HCT-116 colon. The growth with HCC-2998 colon was 32.9%.

Consider `CC(=O)Nc1ccc(CC[C@H]2CCC/C=C/[C@@H]3C[C@H](O)C[C@H]3[C@H](O)/C=C/C(=O)O2)cc1`, for which the growth was 7.42% (active) in the test with T-47D breast; 27.5% in the test on BT-549 breast; 14.7% with MDA-MB-435 melanoma; 0.331% (active) in the test with SW-620 colon; -14.8% (active) in the test on MCF7 breast; -67.9% (active) in the test with HCT-116 colon. For the same compound, the growth in the test with HCC-2998 colon is 2.85% (active).

With `c1ccc(CSc2ncccc2-c2nnc(SCCN3CCOCC3)o2)cc1`, the growth with T-47D breast is 101%; in the test on BT-549 breast, 112%; with MDA-MB-435 melanoma, 114%; in the test with SW-620 colon, 107%; with MCF7 breast it was 94.9%; with HCT-116 colon it was 108%. In addition, the growth in the test with HCC-2998 colon is 116%.

With `Nc1ccn(Cc2nnc(CCC(=O)c3nc4ccccc4[nH]3)o2)c(=O)n1`, the growth in the test with T-47D breast was 71.6%; in the test on BT-549 breast it was 74.5%; in the test with MDA-MB-435 melanoma, 91.9%; in the test with SW-620 colon it was 83.5%; in the test on MCF7 breast, 35.7%; in the test with HCT-116 colon, 63.8%. Also, the growth with HCC-2998 colon is 79.8%.

With `O=C(O)c1cc([N+](=O)[O-])ccc1Oc1ccccc1`, the growth is 106% in the test with T-47D breast; 92.7% in the test on BT-549 breast; 94.1% with MDA-MB-435 melanoma; 96.1% with SW-620 colon; 99.3% in the test with MCF7 breast; 102% in the test with HCT-116 colon. Moreover, in the test on HCC-2998 colon, the growth is 105%.

For `O=C(c1ccccc1)N(C(=O)c1ccccc1)N1CCCC1`, the growth is 99.9% in the test on T-47D breast; 105% with BT-549 breast; 116% in the test with MDA-MB-435 melanoma; 100% with SW-620 colon; 105% in the test on MCF7 breast; 106% in the test with HCT-116 colon.

For the origin of these results see PubChem BioAssay (NCI).
